CYP2C19 activ – cytochrome P450 2C19 (human) activation; P33261; recombinant CYP2C19, luciferin-H EGE luminescence; stronger effect = higher value; 0 = fully inhibited enzyme, 1 = untreated enzyme; activation factor at 5 µM; 96,000 tested, under 10 active; AID 1025;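 active means activation factor of at least 2 at 5 µM in the primary screen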
CYP2C9 activ – activators of human CYP2C9; activation factor at 5 µM; AID 1024; P11712; 1.4% of 96,000 active; recombinant CYP2C9, luciferin-H conversion, luminescence; stronger effect = higher value; factor 1 = untreated enzyme, 0 = blocked;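 active means activation factor of 2 or more for CYP2C9 at a 5 µM dose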
CYP2C9 inhib – blocks human cytochrome P450 2C9. AID 777. inhibition, % at 5 µM. P11712. CYP2C9 Supersomes, luciferin-H conversion, luminescence. 20% of 96,000 active;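 active means blocking of liver enzyme CYP2C9 beyond about 50% at 5 µM, limit read from the data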
CYP2C19 inh – inhibitors of human CYP2C19 | P33261 | CYP2C19 Supersomes, luciferin-H EGE luminescence, 30 min | inhibition, % at 5 µM | 21% of 96,000 active;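 active means CYP2C19 inhibition above a set limit at 5 µM in the primary screen, cut at about 50% in these data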
PTK2B oligo ant – blocks oligomerization of human Pyk2 in cells | 0.83% of 99,000 active | z-score (the deposit names both 25 µM and 10 µM) | Q14289 | Q293 cells, Pyk2 FERM NanoBiT luminescence; stronger effect = lower value;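 active means Z-score of -3 or lower, scaled per plate to the spread of control and sample wells; inactive means z-score above -3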;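 further: negative z-score means lost luminescence so less FERM oligomerization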
Cav3 T inh – inhibitors of human Cav3.2 T-type calcium channel | O95180 | Cav3.2-expressing cells, Fluo-4 calcium fluorescence FDSS; stronger effect = lower value | B-score at 10 µM | 4% of 100,000 active | AID 449739;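 active means single-dose well whose peak fluorescence ratio is a statistical outlier from its plate by either plate-standardised score or position-corrected B-score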
Each line names hits and unclear results; the compound was inactive in the other large screens. Sampled rows, rich in hits. Any-hit rate of the full collection: about 27%.

Clc1ccccc1-c1nnc2sc(-c3ccc(Br)o3)nn12	CYP2C19 inh 79.9
CCNc1nc(N)nc(Oc2ccc(OCc3ccccc3)nn2)n1	CYP2C19 inh 75.5
Cc1ccc(S(=O)(=O)Cc2ccc(C(=O)N3CCc4ccccc4C3)o2)cc1	CYP2C9 inhib 56, CYP2C19 inh 92 (no result: PTK2B oligo ant)
CCCCc1c(O)nc(SCC(=O)N2CCOCC2)[nH]c1=O	none
CCOCCCNC(=S)NNC(=O)CCn1nc(C)c(Br)c1C	none
CC(=O)Nc1cccc(NC(=O)C2CCCN2C(=O)Nc2ccc(C)cc2)c1 (stereo unspecified)	none
COc1ccc(/C=N/NC(=O)c2cccc([N+](=O)[O-])c2)cc1OS(=O)(=O)c1ccc(C)cc1	none
CCOCCCn1c(SCC(=O)NCc2ccco2)nc2c(sc3ccccc32)c1=O	CYP2C9 inhib 65.5
CCn1c(CNC(=O)COc2ccc(C(C)C)cc2)nnc1SCC(=O)NC1CCCCC1C (stereo unspecified)	none (no result: CYP2C19 activ, CYP2C9 activ, CYP2C9 inhib, CYP2C19 inh)
COc1ccc2cc(CN(Cc3ccco3)Cc3nnnn3C3CCCCC3)c(=O)[nH]c2c1	CYP2C9 inhib 87.2, CYP2C19 inh 84.0
CCC(C)(C)n1nnnc1C(c1cccnc1)N1CCN(c2cccc(C(F)(F)F)c2)CC1 (stereo unspecified)	CYP2C9 inhib 58, CYP2C19 inh 80, Cav3 T inh -5.1
CN(C(=O)c1ccc(C#N)cc1)c1nnc(-c2ccccn2)s1	none (no result: CYP2C19 activ, CYP2C9 activ, CYP2C9 inhib, CYP2C19 inh)
CCn1c(C)nc2cc(C(=O)OCCC(F)(F)F)ccc21	none
CC[C@]1(O)CC2CN(CCc3c([nH]c4ccccc34)[C@@](C(=O)OC)(c3cc4c(cc3OC)N(C)[C@H]3[C@@](O)(C(N)=O)[C@H](O)[C@]5(CC)C=CCN6CC[C@]43[C@@H]65)C2)C1 (stereo partly specified)	none (no result: CYP2C19 activ, CYP2C9 activ, CYP2C9 inhib, CYP2C19 inh, PTK2B oligo ant)
Cc1cccc(Nc2nc(NCc3ccco3)nc(N3CCOCC3)n2)c1	CYP2C9 inhib 91.5, CYP2C19 inh 82.0, Cav3 T inh -4.66
Cc1noc(C)c1S(=O)(=O)N1CCCC(C(=O)NCc2ccccn2)C1 (stereo unspecified)	none
O=C(NCc1ccc(OC(F)(F)F)cc1)C1CC(c2c(Cl)cccc2Cl)=NO1 (stereo unspecified)	CYP2C19 inh 87 (no result: PTK2B oligo ant)
Cc1nn2c(-c3cccc(NC(=O)CN4CCOCC4)c3)nnc2c2ccccc12	none (no result: CYP2C19 activ, CYP2C9 activ, CYP2C9 inhib, CYP2C19 inh, PTK2B oligo ant)
Cc1onc(-c2c(Cl)cccc2Cl)c1C(=O)N1CCc2ccccc2C1	CYP2C9 inhib 73, CYP2C19 inh 77 (no result: Cav3 T inh)
Nn1cnnc1N/N=C/c1cc(Br)cc(Br)c1O	none (no result: Cav3 T inh)
CCCCn1nnnc1SCC(=O)c1ccc(C)c(C)c1	CYP2C19 inh 89.8
Cc1cccc(N2CCN(S(=O)(=O)c3c(C)[nH]c(=O)[nH]c3=O)CC2)c1C	CYP2C19 inh 50.2
CCOC(=O)c1c(NC(=O)C(=O)N/N=C/c2ccccc2O)sc2c1CCCCC2	none (no result: CYP2C19 activ, CYP2C9 activ, CYP2C9 inhib, CYP2C19 inh, Cav3 T inh)
Cc1ccccc1C(C(=O)NCc1ccco1)N(CC1CCCO1)C(=O)Cn1nnc2ccccc21 (stereo unspecified)	Cav3 T inh -3.8
CCN1CC=C2C(C#N)=C(N)C(C#N)(C#N)C(c3cc(Cl)ccc3Cl)C2C1 (stereo unspecified)	CYP2C9 inhib 58.6 (no result: Cav3 T inh)
C=CC[n+]1c(-c2ccc(OCC)cc2)csc1NNC(=O)Nc1ccccc1	none
O=C(NCc1ccccc1)N[C@@H](Cc1ccccc1)C(=O)O	none
CCCCC1=CC2=CC(=O)C(C)(OC(=O)c3cnc4ccccc4n3)C(=O)C2=CO1 (stereo unspecified)	none (no result: CYP2C19 activ, CYP2C9 activ, CYP2C9 inhib, CYP2C19 inh, PTK2B oligo ant)
C=CCn1c(N)c(-c2nc3ccccc3n2C)sc1=S	CYP2C9 inhib 86.4
COc1ccc(S(=O)(=O)Nc2ccc(Cl)cn2)c(C)c1C	CYP2C9 inhib 53
CCC1Oc2ccc(C)cc2N(CC(=O)NCC2COc3ccccc3O2)C1=O (stereo unspecified)	CYP2C19 inh 93, Cav3 T inh -5.2 (no result: PTK2B oligo ant)
O=S(=O)(NCc1ccccc1)c1ccc(S(=O)(=O)N(Cc2cccs2)CC2CCCO2)cc1 (stereo unspecified)	none
CC1(C)NC(=O)N(CCCSc2ccc(Cl)cc2)C1=O	CYP2C9 inhib 62, CYP2C19 inh 93
COc1ccc(OC)c(NC(=O)C2C3C=CC(C3)C2C(=O)NCc2ccccn2)c1 (stereo unspecified)	none
CCSc1nnc(NC(=O)CCNS(=O)(=O)c2cc(Br)cnc2N)s1	CYP2C9 inhib 62
CCCC1(C(=O)OCC)NC(c2ccc(N(C)C)cc2)C2C(=O)N(c3ccccc3)C(=O)C21 (stereo unspecified)	none (no result: CYP2C19 activ, CYP2C9 activ, CYP2C9 inhib, CYP2C19 inh)
Cc1ccc(C(=O)ON=C2CCN(S(=O)(=O)c3ccccc3)CC2)cc1	none
O=C(Nc1ccc(Br)cc1)c1cccn1-c1ncc(C(F)(F)F)cc1Cl	none

Bioassay records: PubChem BioAssay, several laboratories
